The panel holds about 79,000 compounds, 15% with a hit somewhere; the sample as a whole holds those more often. Unmarked numbers belong to inactive results. The source made the active and inactive calls. No stated cut-off is given here; in the data, active means growth inhibition above about 70%; inactive means the rest.
Key:
[1] = NCI Yeast Anticancer Drug Screen. Data for the rad50 strain (AID 155);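 further: 0% = growth of vehicle-only cultures of the same strain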; settings: S. cerevisiae rad50 strain growth inhibition, active compounds read high
Outline: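 Yeast carrying a defined DNA repair defect were exposed to test compounds, and growth was compared with vehicle-treated controls to give percent inhibition.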

[2] = NCI Yeast Anticancer Drug Screen. Data for the mec2-1 strain (AID 157); settings: S. cerevisiae mec2-1 strain, active compounds read high
Outline: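 Readout is yeast growth inhibition, normalised to vehicle-treated controls, in the mec2-1 strain exposed to compound.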

[3] = NCI Yeast Anticancer Drug Screen. Data for the sgs1 mgt1 strain (AID 161);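 further: 0% = growth of cultures given vehicle only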; settings: S. cerevisiae sgs1 mgt1 strain, active compounds read high
Outline: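 Growth of a repair-deficient yeast mutant was monitored after compound treatment and expressed as inhibition relative to vehicle-treated cultures.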

[4] = NCI Yeast Anticancer Drug Screen. Data for the cln2 rad14 strain (AID 165);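 further: 0% = growth equal to vehicle treated cultures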; settings: S. cerevisiae cln2 rad14 strain, active compounds read high
Outline: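 Relative to vehicle controls, growth inhibition of compound-treated cln2 rad14 yeast was recorded.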

[5] = NCI Yeast Anticancer Drug Screen. Data for the bub3 strain (AID 167); settings: S. cerevisiae bub3 mutant strain, active compounds read high
Outline: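 Compounds were applied to a genetically altered yeast strain carrying a cell-cycle control defect. Growth inhibition was scored against vehicle-treated controls.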

[6] = NCI Yeast Anticancer Drug Screen. Data for the mlh1 rad18 strain (AID 175); settings: S. cerevisiae mlh1 rad18 strain growth inhibition, active compounds read high
Outline: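 Test agents were incubated with a yeast strain of defined genotype (DNA damage repair defect). Inhibition of growth was derived by comparison with vehicle-exposed cultures.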

[7] = at 5.0 µM (retest, dose inferred, filed as 0.5)
[8] = at 50.0 µM (retest, dose inferred, filed as 5.0)

| Structure (SMILES) | growth inhibition [1, 7] | growth inhibition [1, 8] | growth inhibition ([1]; at 50.0 µM) | growth inhibition [2, 7] | growth inhibition [2, 8] | growth inhibition ([2]; at 50.0 µM) | growth inhibition [3, 7] | growth inhibition [3, 8] | growth inhibition ([3]; at 50.0 µM) | growth inhibition [4, 7] | growth inhibition [4, 8] | growth inhibition ([4]; at 50.0 µM) | growth inhibition [5, 7] [%] | growth inhibition [5, 8] | growth inhibition ([5]; at 50.0 µM) | growth inhibition [6, 7] | growth inhibition [6, 8] | growth inhibition ([6]; at 50.0 µM) |
| --- | --- | --- | --- | --- | --- | --- | --- | --- | --- | --- | --- | --- | --- | --- | --- | --- | --- | --- |
| CCCCCCCCCCCC(=O)NC(CCC(=O)O)C(=O)O (stereo not given) | 4% | -2% | -6.05% | -19% | -12% | -8% | -3% | -1% | 5.95% | -5% | -9% | 49.4% | -7 | 0% | -2.15% | -18% | -8% | 5.1% |
| O=C1c2cc([N+](=O)[O-])cc3cc([N+](=O)[O-])cc(c23)C(=O)N1CCNCCN1C(=O)c2cc([N+](=O)[O-])cc3cc([N+](=O)[O-])cc(c23)C1=O | 86% (active) | 92% (active) | 81.2% (active) | 42% | 89% (active) | 89.2% (active) | 64% | 94% (active) | 42.4% | 62% | 90% (active) | 70.3% (active) | 61 | 92% (active) | 92.3% (active) | 56% | 92% (active) | 76.3% (active) |
| CC(=O)c1c(O)c2cccc3c2n(c1=O)CCC3 | 26% | 99% (active) | 97.2% (active) | -13% | 99% (active) | 91.6% (active) | 4% | 98% (active) | 94.9% (active) | 3% | 98% (active) | 71.3% (active) | -2 | 99% (active) | 84.4% (active) | 11% | 98% (active) | 95.3% (active) |
| CC/C(=C(\CC)c1ccc(O)c(CN(CCO)CCO)c1)c1ccc(O)cc1 | -3% | 11% | 36.9% | -1% | 5% | 22.2% | -2% | 28% | 69.2% | 0% | -1% | 0.6% | -5 | 25% | 12.5% | -2% | 33% | 73.6% (active) |
| S=c1nc(/C=C/c2ccc(Cl)c(Cl)c2)[nH][nH]1 | 29% | 68% | 79.5% (active) | 28% | 51% | 44.8% | 27% | 51% | 65.2% | 31% | 42% | 65% | 33 | 67% | 83.7% (active) | 39% | 71% (active) | 22.6% |
| CCCCN(CCCC)C(=O)c1ccc(OC(=O)OCC)c(OC)c1 | 4% | 6% | 56.9% | 0% | 10% | 37% | 2% | 31% | 49.8% | 4% | 17% | 8.8% | 2 | 24% | 85.1% (active) | -2% | 29% | 17% |
| COC(=O)c1ccc(CSc2ccc(OC)cc2)cc1 | 16% | 84% (active) | 88.5% (active) | -14% | 75% (active) | 83.2% (active) | 8% | 92% (active) | 88.3% (active) | 2% | 83% (active) | 80.9% (active) | 1 | 80% (active) | 85.2% (active) | -21% | 91% (active) | 85.3% (active) |
| COC(=O)c1ccc(NCc2c(O)ccc(O)c2Br)cc1Cl | 21% | 99% (active) | 89.5% (active) | 14% | 99% (active) | 92.2% (active) | 21% | 99% (active) | 89.1% (active) | 25% | 99% (active) | 90.2% (active) | 22 | 99% (active) | 91.8% (active) | 25% | 98% (active) | 91.7% (active) |
| O=[N+]([O-])c1cccc2nc3ccccc3c(NCCNCCO)c12 | 89% (active) | 98% (active) | 75.3% (active) | 95% (active) | 99% (active) | 51.2% | 90% (active) | 99% (active) | 80.2% (active) | 75% (active) | 98% (active) | 76.8% (active) | 42 | 99% (active) | 10.6% | 89% (active) | 98% (active) | 88% (active) |
| CCN(CC)C(=O)CCCC1CCCCC1 | 1% | 23% | 45.6% | -3% | 4% | 13.2% | 0% | 20% | 66.5% | 0% | 11% | -9% | 6 | 25% | 44% | 1% | 7% | 26.9% |
| COc1ccc2[nH]cc(C(=O)O)c2c1 | -4% | 55% | 38% | -5% | 65% | 2.6% | 7% | 31% | 66.3% | 0% | 36% | 40% | 1 | 46% | 79.8% (active) | -30% | 84% (active) | 25% |
| CC(NC(=O)OC(C)(C)C)C(=O)NC(Cc1ccccc1)C(=O)NCC(=O)Oc1c(Cl)c(Cl)c(Cl)c(Cl)c1Cl (stereo not given) | 30% | 66% | 65.4% | 27% | 45% | 71.5% (active) | 41% | 72% (active) | 77% (active) | 27% | 55% | 46.5% | 35 | 61% | 56.5% | 68% | 79% (active) | 73.4% (active) |
| CC1=CC(C2/C(=N/O)C=C(C)CC2(C)C)C(O)C(C)(C)C1 (stereo not given) | 7% | 95% (active) | 99.2% (active) | -18% | 99% (active) | 98.2% (active) | -4% | 96% (active) | 98.8% (active) | -1% | 97% (active) | 97.8% (active) | -23 | 92% (active) | 98.2% (active) | -3% | 98% (active) | 98.7% (active) |
| O=C(O)c1ccc(CSc2ccc(Cl)cc2)cc1 | -4% | 0% | 52% | -2% | 19% | 10.4% | 11% | 36% | 51.3% | -7% | -15% | 36.7% | -6 | 39% | 18.7% | 0% | 17% | 71.3% (active) |
| OC(C1CCCCN1)C1CC(c2ccccc2)Nc2c(Cl)cc(Cl)cc21 (stereo not given) | 9% | 99% (active) | 99.4% (active) | -2% | 99% (active) | 99.5% (active) | -1% | 99% (active) | 99.4% (active) | -4% | 99% (active) | 99% (active) | 1 | 99% (active) | 49.5% | 6% | 99% (active) | 99.4% (active) |
| Cc1ccc(S(=O)(=O)NC(CCC(=O)Nc2ccccc2)C(=O)O)cc1 (stereo not given) | -4% | 0% | 12.8% | -4% | -4% | 18.9% | -6% | -20% | 21.2% | -5% | -15% | 22% | -3 | 2% | 96.2% (active) | 0% | -2% | 40.5% |
| COc1cc(Cc2n[nH]c(=S)n2-c2ccccc2)c(S(=O)(=O)N2CCOCC2)cc1OC | 4% | 1% | -10.2% | -2% | -5% | -5.2% | 9% | -6% | -0.7% | 1% | 0% | 82.7% (active) | -3 | 7% | -32% | -2% | -62% | 11.4% |
| Oc1ccc(C2Oc3ccccc3C=C2c2ccccc2)cc1 (stereo not given) | 51% | 98% (active) | -10.4% | 58% | 99% (active) | -25.8% | 61% | 99% (active) | -5.2% | 15% | 99% (active) | -14.8% | 13 | 99% (active) | -1.25% | 81% (active) | 98% (active) | -7.45% |
| C/C(=N/NC(=S)Nc1ccc([N+](=O)[O-])cc1)c1cccc(/C(C)=N\NC(=S)Nc2ccc([N+](=O)[O-])cc2)n1 | 14% | 50% | 19.6% | 5% | 72% (active) | 0.15% | 15% | 87% (active) | 35.5% | 19% | 82% (active) | -7.35% | 21 | 94% (active) | 2.45% | 10% | 61% | 14.4% |
| CC/C(=C(\CC)c1ccc(O)c(CN(CC)CC)c1)c1ccc(OC)cc1 | -1% | 68% | 99.4% (active) | 15% | 62% | 99.7% (active) | -31% | 92% (active) | 99.6% (active) | -1% | 80% (active) | 99.5% (active) | 0 | 65% | 99.4% (active) | 5% | 99% (active) | 99.5% (active) |
